Screening data as filed in PubChem.
Exocytosis inh: lytic granule exocytosis inhibition. inhibition, % at 10 µM. AID 651702. 0.66% of 360,000 active. TALL-104 LAMP-1 surface exposure, flow cytometry; cells stimulated with thapsigargin and PMA;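 active means inhibition above about 55%, limit read from the data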
TLR9-MyD88 inh: inhibitors of human TLR9-MyD88 binding; Q9NR96+Q99836; CHO BLA complementation TLR9-MyD88, CCF4 FRET ratio; inhibition, % at 4.98 µM; 0.21% of 340,000 active;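 active means inhibition above the mean over all tested compounds plus 3 SD, cut at about 21% in these data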;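 further: 0% = DMSO only wells and 100% = clavulanate BLA inhibitor control wells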
TLR4-MyD88 BLA: inhibitors of human TLR4-MyD88 binding | O00206+Q99836 | HeLa CL3-4 TLR4/MyD88 BLA complementation, FRET ratio | inhibition, % at 8.4 µM | 0.18% of 200,000 active; in the data active means inhibition above about 25%;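 further: 0% = vehicle and 100% = reference inhibitor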
NOD2 RIPK2 PPI: NOD2-RIPK2 protein interaction inhibition; O43353; CHO BLA complementation NOD2-RIPK2, CCF4 ratio; inhibition, % at 4.98 µM; 0.38% of 360,000 active; AID 624267; in the data active means inhibition above about 21%;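 further: 0% = vehicle only and 100% = reference blocker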
ABHD5-PLIN5 inh: ABHD5-PLIN5 protein interaction inhibition. Q00G26+Q8WTS1. Split G. princeps luciferase complementation, luminescence, 4 h. inhibition, % at 4 µM. 0.78% of 360,000 active. AID 602281;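 active means inhibition above the mean inhibition across every tested compound plus 3 SD, cut at about 22% in these data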;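 further: 0% = DMSO only wells and the 100% control is not disclosed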
Beta2AR agonist: activates human beta-2 adrenergic receptor causing internalization | response, % (test concentration not listed) | Am2.2-beta2AR cells, FAP receptor internalization, flow cytometry | P07550 | 0.43% of 340,000 active;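 active means response above a set limit, near 3 SD of response in nonfluorescent compounds, cut at about 42% in these data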
TLR9-MyD88 cf: confirmation of human TLR9-MyD88 binding inhibitors; shares compounds with TLR9-MyD88 inh; CHO TLR9/MyD88 BLA complementation, CCF4 FRET ratio; inhibition, % at 4.98 µM; 51% of 680 active;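 active means mean inhibition across three repeats above about 21% taken from the earlier screen, limit read from the data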;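 further: blue over green emission ratio reports constitutive TLR9 MyD88 association via BLA complementation; 0% = DMSO vehicle wells and 100% = clavulanate BLA inhibitor wells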
Target sequence (Q9NR96 whole entry, looked up): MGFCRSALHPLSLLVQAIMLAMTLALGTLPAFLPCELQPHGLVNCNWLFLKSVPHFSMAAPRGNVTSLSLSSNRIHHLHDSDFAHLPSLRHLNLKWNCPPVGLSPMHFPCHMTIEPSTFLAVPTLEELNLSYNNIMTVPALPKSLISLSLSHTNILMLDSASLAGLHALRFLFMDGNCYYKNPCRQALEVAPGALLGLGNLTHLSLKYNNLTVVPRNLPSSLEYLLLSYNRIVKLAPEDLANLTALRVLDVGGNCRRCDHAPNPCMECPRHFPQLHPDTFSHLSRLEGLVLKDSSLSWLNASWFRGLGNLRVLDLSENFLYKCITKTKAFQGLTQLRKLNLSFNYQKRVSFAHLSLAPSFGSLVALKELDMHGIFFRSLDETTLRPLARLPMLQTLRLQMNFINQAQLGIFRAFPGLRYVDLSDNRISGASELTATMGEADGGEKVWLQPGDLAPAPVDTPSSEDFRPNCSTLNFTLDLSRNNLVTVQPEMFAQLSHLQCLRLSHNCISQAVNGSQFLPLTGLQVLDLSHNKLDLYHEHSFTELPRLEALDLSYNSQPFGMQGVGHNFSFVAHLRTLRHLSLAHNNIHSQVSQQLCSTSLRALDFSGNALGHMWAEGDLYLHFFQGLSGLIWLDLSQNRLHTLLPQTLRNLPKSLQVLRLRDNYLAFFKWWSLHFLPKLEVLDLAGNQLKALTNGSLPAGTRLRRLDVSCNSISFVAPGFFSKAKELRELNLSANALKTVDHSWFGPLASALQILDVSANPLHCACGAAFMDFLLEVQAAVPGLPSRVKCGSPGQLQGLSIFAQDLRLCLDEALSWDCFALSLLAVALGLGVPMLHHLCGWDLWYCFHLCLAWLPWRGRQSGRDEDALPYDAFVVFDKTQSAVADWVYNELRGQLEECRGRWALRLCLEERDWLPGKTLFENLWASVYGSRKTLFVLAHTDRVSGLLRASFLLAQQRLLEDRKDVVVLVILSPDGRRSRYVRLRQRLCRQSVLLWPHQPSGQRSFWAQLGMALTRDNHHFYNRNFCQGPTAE
BLA counter-1: beta-lactamase reporter inhibition, counter-screen artifact | AID 540251 | CHO-BLA cells, CCF4 FRET ratio, BLA reporter | inhibition, % at 4.98 µM | shares compounds with TLR9-MyD88 inh | 7% of 680 active;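 active means mean inhibition above a 50% cutoff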;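 further: counterscreen of TLR9-MyD88 hits on CMV-driven BLA in CHO-K1 cells; 0% = DMSO alone and 100% = clavulanate blocking BLA; higher means less blue over green ratio so more BLA blockade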
TLR9 CHO tox: CHO cell toxicity counter-screen for TLR9-MyD88 inhibitors. shares compounds with TLR9-MyD88 inh. AID 588336. 39% of 680 active. inhibition, % at 4.98 µM. TLR9-MyD88 CHO cells cytotoxicity, luminescence; in the data active means inhibition above about 11%
ABHD5 PLIN5 conf: confirmation of human ABHD5-PLIN5 interaction inhibitors; AID 651612; inhibition, % at 4 µM; biochemical ABHD5-PLIN5 interaction, luminescence; shares compounds with ABHD5-PLIN5 inh; 67% of 2,200 active; in the data active means inhibition above about 23%;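 further: 0% = DMSO vehicle wells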
HNF4 split-luc: HNF4 split-luciferase signal hit, counter-screen; inhibition, % at 4 µM; HNF4 dimerization, luminescence, biochemical; 77% of 2,200 active; shares compounds with ABHD5-PLIN5 inh; AID 651674;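 active means mean inhibition across replicate wells exceeding the computed hit threshold, cut at about 13% in these data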;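 further: light from luciferase halves that rejoin when HNF4 fusion proteins dimerize; 0% = DMSO only wells and the 100% control is not given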
NOD2 RIPK2 conf: confirmation of human NOD2-RIPK2 interaction inhibitors; shares compounds with NOD2 RIPK2 PPI; CHO cells, NOD2-RIPK2 BLA complementation, CCF4 FRET; inhibition, % at 4.98 µM; 70% of 1,200 active; AID 624370;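 active means mean inhibition across replicates above a set limit taken from the earlier primary screen, cut at about 21% in these data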;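 further: 0% = DMSO-only wells and the high end = clavulanate BLA-blocked wells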
BLA counter-2: NOD2-RIPK2 counterscreen BLA reporter activity; 57% of 1,200 active; shares compounds with NOD2 RIPK2 PPI; inhibition, % at 4.98 µM; CHO BLA reporter, CCF4 FRET ratio; AID 624371;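 active means mean inhibition above the low-control mean inhibition plus three low-control SD, cut at about 11% in these data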;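 further: 0% = DMSO only wells and 100% = clavulanate high control wells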
* hit, by the source's call. The list is not random: actives were taken first. Their share in the collection is about 2%.

Results for CCC1CCCCN1S(=O)(=O)c1ccc(NC(=O)c2nc(S(C)(=O)=O)ncc2Cl)cc1 (configuration not stated) ?
Exocytosis inh: 30; TLR9-MyD88 inh: 53*; NOD2 RIPK2 PPI: 96*; ABHD5-PLIN5 inh: 91*; Beta2AR agonist: 32; TLR9-MyD88 cf: 47*; BLA counter-1: 31; TLR9 CHO tox: 98*; ABHD5 PLIN5 conf: 100*; HNF4 split-luc: 107*; NOD2 RIPK2 conf: 94*; BLA counter-2: 48*

What do the screens show for `CCc1nnc(NC(=O)c2c(-c3ccccc3)noc2C)s1`?
Exocytosis inh: -6; TLR9-MyD88 inh: 3; NOD2 RIPK2 PPI: -1; ABHD5-PLIN5 inh: 0; Beta2AR agonist: 8

How did CCn1nc(C)cc1-c1nnc(Sc2ncc([N+](=O)[O-])s2)n1C do in these assays?
Exocytosis inh: 17; TLR9-MyD88 inh: 29*; NOD2 RIPK2 PPI: 78*; ABHD5-PLIN5 inh: 24*; Beta2AR agonist: 39; TLR9-MyD88 cf: 42*; BLA counter-1: -1; TLR9 CHO tox: 101*; ABHD5 PLIN5 conf: 25*; HNF4 split-luc: 110*; NOD2 RIPK2 conf: 85*; BLA counter-2: 19*

What do the screens show for `O=C(NC1CCCC1)C1c2ccccc2OCC(=O)N1Cc1ccco1` (configuration not stated)?
Exocytosis inh: 12; NOD2 RIPK2 PPI: -7; ABHD5-PLIN5 inh: 2

How did COc1ccc(NC(C)=O)cc1CNC(=O)COc1ccccc1C(=O)Nc1cccc(C)c1C do in these assays?
Exocytosis inh: -2; TLR9-MyD88 inh: -7; NOD2 RIPK2 PPI: 7; ABHD5-PLIN5 inh: 4; Beta2AR agonist: -16

What do the screens show for `Oc1c(Cl)cc(Cl)cc1/C=N/NC(=S)NC1CC2C=CC1C2` (configuration not stated)?
Exocytosis inh: -8; TLR9-MyD88 inh: 24*; NOD2 RIPK2 PPI: 49*; ABHD5-PLIN5 inh: -8; Beta2AR agonist: 3; TLR9-MyD88 cf: 24*; BLA counter-1: 28; TLR9 CHO tox: 17*; NOD2 RIPK2 conf: 43*; BLA counter-2: 62*

What do the screens show for `Nc1c(C(=O)Nc2ccccc2F)sc2nc(-c3cccnc3)ccc12`?
Exocytosis inh: 10; TLR9-MyD88 inh: 38*; NOD2 RIPK2 PPI: 21*; ABHD5-PLIN5 inh: 4; Beta2AR agonist: -1; TLR9-MyD88 cf: 28*; BLA counter-1: 30; TLR9 CHO tox: 4; NOD2 RIPK2 conf: 46*; BLA counter-2: 64*

Results for Cc1cccc(C)c1NC(=O)C(C)n1c(-c2ccc(=O)[nH]c2)nc2ccccc21 (configuration not stated) ?
Exocytosis inh: 0; NOD2 RIPK2 PPI: -7; ABHD5-PLIN5 inh: 1

What do the screens show for `COc1cc(NS(=O)(=O)c2ccc(C)cc2)c2ncccc2c1`?
Exocytosis inh: 1; TLR9-MyD88 inh: 22*; TLR4-MyD88 BLA: 22; NOD2 RIPK2 PPI: 51*; ABHD5-PLIN5 inh: -3; Beta2AR agonist: 31; TLR9-MyD88 cf: 18; BLA counter-1: 10; TLR9 CHO tox: 102*; NOD2 RIPK2 conf: 45*; BLA counter-2: 11*

What do the screens show for `CCOC(=O)n1c(=O)n(Cc2c(Cl)cccc2Cl)c2ccccc21`?
Exocytosis inh: -4; TLR9-MyD88 inh: 24*; TLR4-MyD88 BLA: 9; NOD2 RIPK2 PPI: 23*; ABHD5-PLIN5 inh: -1; Beta2AR agonist: 3; TLR9-MyD88 cf: 9; BLA counter-1: 12; TLR9 CHO tox: 0; NOD2 RIPK2 conf: 29*; BLA counter-2: 27*

How did COc1ccc([C@H]2CC(=O)C[C@@H](CCn3nnc4ccccc43)O2)cc1 do in these assays?
Exocytosis inh: -4; NOD2 RIPK2 PPI: -7; ABHD5-PLIN5 inh: -1

Results for COc1ccc(O)c(/C=N/NC(=S)Nc2cccc(S(=O)(=O)N(C)C)c2)c1 ?
Exocytosis inh: -4; TLR9-MyD88 inh: 26*; TLR4-MyD88 BLA: 2; NOD2 RIPK2 PPI: 25*; ABHD5-PLIN5 inh: 2; Beta2AR agonist: 0; TLR9-MyD88 cf: 12; BLA counter-1: 8; TLR9 CHO tox: 32*; NOD2 RIPK2 conf: 17; BLA counter-2: 21*

What do the screens show for `Cc1nn(C(=O)c2ccco2)c(C)c1Sc1ccc(Cl)cc1`?
Exocytosis inh: 0; TLR9-MyD88 inh: -4; TLR4-MyD88 BLA: 6; NOD2 RIPK2 PPI: -13; ABHD5-PLIN5 inh: -2; Beta2AR agonist: -10

Results for Nc1ccc2nc(-c3ccccc3)c(-c3ccccc3)nc2c1 ?
Exocytosis inh: 14; TLR9-MyD88 inh: 38*; NOD2 RIPK2 PPI: 44*; ABHD5-PLIN5 inh: -19; Beta2AR agonist: 10; TLR9-MyD88 cf: 33*; BLA counter-1: 35; TLR9 CHO tox: 2; NOD2 RIPK2 conf: 60*; BLA counter-2: 68*

What do the screens show for `O=[N+]([O-])c1c(Nc2ccc(O)cc2)cc(Cl)c2nonc12`?
Exocytosis inh: -13; TLR9-MyD88 inh: 49*; NOD2 RIPK2 PPI: 122*; ABHD5-PLIN5 inh: 58*; Beta2AR agonist: 81*; TLR9-MyD88 cf: 60*; BLA counter-1: -17; TLR9 CHO tox: 97*; ABHD5 PLIN5 conf: 83*; HNF4 split-luc: 101*; NOD2 RIPK2 conf: 120*; BLA counter-2: 25*

How did Cc1cccc(C)c1NC(=O)C(C1CC1)n1c(-c2ccc(=O)[nH]c2)nc2ccccc21 (configuration not stated) do in these assays?
Exocytosis inh: -8; NOD2 RIPK2 PPI: 0; ABHD5-PLIN5 inh: -6

How did O=C1/C(=C/c2cccnc2)CCC/C1=C\c1cccnc1 do in these assays?
TLR4-MyD88 BLA: 7
